Rows were chosen to be rich in hits. Some 2.4% of all compounds tested hit in one or more screens of this group.
D2 ag-1 = activates the human D2 dopamine receptor; P14416; DiscoveRx PathHunter D2 beta-arrestin, luminescence, 90 min; 100% = 57 uM dopamine signal; activation, % (concentration not given with the values); 360,000 tested, 0.084% active; AID 624465; in the data active means activation above about 40%; inconclusive means between about 15% and that limit
Target sequence (P14416 whole entry, looked up): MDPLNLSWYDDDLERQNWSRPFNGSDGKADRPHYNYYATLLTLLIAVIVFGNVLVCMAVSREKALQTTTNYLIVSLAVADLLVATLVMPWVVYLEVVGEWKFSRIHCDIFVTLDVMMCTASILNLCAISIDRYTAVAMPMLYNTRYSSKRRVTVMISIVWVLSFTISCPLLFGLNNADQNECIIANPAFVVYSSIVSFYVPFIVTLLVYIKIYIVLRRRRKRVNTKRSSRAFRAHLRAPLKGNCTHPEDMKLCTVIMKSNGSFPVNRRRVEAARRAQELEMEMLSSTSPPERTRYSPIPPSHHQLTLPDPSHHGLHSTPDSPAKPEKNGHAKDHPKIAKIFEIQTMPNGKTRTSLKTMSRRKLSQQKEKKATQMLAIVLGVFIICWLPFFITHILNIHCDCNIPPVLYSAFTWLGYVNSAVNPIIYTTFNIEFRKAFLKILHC
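Agonist mode: compounds alone added to overnight-plated D2 PathHunter cells for 90 min at 37 C, with 57 uM final dopamine (EC100) defining full response. Beta-arrestin recruitment detected by chemiluminescent reagent, read after 1 h at ambient temperature.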
D2 PAM-1 = positive allosteric modulators of human D2 dopamine receptor; HEK293 T-REx D2, calcium flux, EC20 dopamine potentiation; potentiation, % at 10 µM; 340,000 tested, 0.34% active; AID 485347;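 active means potentiation over 3 SD above the plate norm, cut at about 30% in these data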; further: 0% is about no effect
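Potentiation of an EC20 dopamine calcium response measured kinetically over 180 s, after a preceding 180 s compound-only read flagging agonists. Cells: inducible Hek293 Trex D2 line, 4000/well, cultured overnight at 30 C before dye loading.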
D2 antagonist = antagonists of human D2 dopamine receptor; HEK293 TREx D2 cells, calcium flux, dopamine EC80; AID 485344; 340,000 tested, 2% active; inhibition, % at 10 µM; in the data active means inhibition above about 30%; inactive means below that, where a call was filed; further: 0% is about no effect
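Compounds are added to dye-loaded, induced HEK293 T-REx cells coupled to calcium release via D2; after a 3 min kinetic read an EC80 dopamine stimulus is given and fluorescence is recorded for 3 more min.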
D2 ag-2 = D2 dopamine receptor (human) agonism; 340,000 tested, 0.53% active; HEK293 T-REx D2 cells, calcium flux agonist mode; activation, % at 2 µM; P14416;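 active means activation over 3 SD above normal in the single-dose calcium agonist read, cut at about 30% in these data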; further: 0% is about no effect
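Agonism is scored from calcium flux in a force-coupled, inducible HEK293 cell line expressing D2, read kinetically for 180 s after compound addition against dopamine controls.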
D2 PAM-2 = potentiates the human D2 dopamine receptor allosterically. potentiation, % (no concentration beside the values). DiscoveRx D2 beta-arrestin cells, luminescence, 90 min; 100% = 57 uM dopamine signal. 360,000 tested, 0.23% active; in the data active means potentiation above about 50%; inconclusive means mostly about 30% to 49%
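PathHunter beta-arrestin assay in DiscoveRx D2 cells. Compounds were added with an EC20 of dopamine (50 nM final) for 90 min at 37 deg C. Luminescence was read 1 h after detection reagent, with 57 uM dopamine as the EC100 control.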
Starred values were filed as active, the others as inactive.

`COc1cccc(-n2c(=O)c3c(C)c(C(=O)N(C)C)sc3n(CC(=O)NCC3CCCO3)c2=O)c1` (centres undefined) gave D2 ag-1 -3.2, D2 PAM-1 1.5, D2 antagonist 41.1*, D2 ag-2 0.3 and D2 PAM-2 1.4.
For Cc1cc(NC(=O)C(C)Sc2nc(-c3cccs3)nc3ccccc23)no1 (centres undefined) the results were D2 ag-1 0.5, D2 PAM-1 32.2*, D2 antagonist 10.3, D2 ag-2 1.1 and D2 PAM-2 -9.2.
Screening CC(C)C(C(=O)Nc1ncn[nH]1)N1C(=O)c2ccccc2C1=O (centres undefined) returned D2 ag-1 -1.9, D2 PAM-1 30.6*, D2 antagonist 2.8, D2 ag-2 0.4 and D2 PAM-2 1.9.
C/C=C/C=C\C(=O)Nc1cccc(C2=NOC3(C2)C[C@H](C(N)=O)N(C(=O)CC#N)C3)c1 (some centres undefined) was read as D2 ag-1 -6.4, D2 PAM-1 -3.4, D2 antagonist 33.2*, D2 ag-2 -0.4 and D2 PAM-2 -3.9.
For COc1ccccc1N1CCN(Cc2c[nH]c3ccccc23)CC1 the results were D2 ag-1 -1.0, D2 PAM-1 -17.3, D2 antagonist 48.0*, D2 ag-2 -0.2 and D2 PAM-2 -19.8.
For CCCCCC(C)NC(=O)CN1C(=O)NC(C)(c2ccc3ccccc3c2)C1=O (centres undefined) the results were D2 ag-1 -2.3, D2 PAM-1 -6.7, D2 antagonist -8.7, D2 ag-2 2.0 and D2 PAM-2 -10.2.
O=C(COC(=O)[C@H](Cc1ccccc1)NC(=O)c1cccs1)Nc1ccccc1C(F)(F)F was read as D2 ag-1 -1.4, D2 PAM-1 -7.6, D2 antagonist 4.3, D2 ag-2 -0.1 and D2 PAM-2 -4.8.
For CCOc1ccccc1N(CC(=O)Nc1ccc(OC)cc1OC)S(=O)(=O)c1ccccc1 the results were D2 ag-1 3.7, D2 PAM-1 13.8, D2 antagonist 12.2, D2 ag-2 -1.6 and D2 PAM-2 -0.5.
`O=C(CCCc1ccccc1)c1ccccc1` gave D2 ag-1 -1.4, D2 PAM-1 26.4, D2 antagonist -11.7, D2 ag-2 -0.1 and D2 PAM-2 -5.9.
For O=C(NC1(C(F)(F)F)N=C2SCCN2C1=O)c1ccccc1F (centres undefined) the results were D2 ag-1 -4.7, D2 PAM-1 -1.1, D2 antagonist 9.7, D2 ag-2 -0.3 and D2 PAM-2 -15.9.
For c1ccc(OCCN2CCN(C(c3ccccc3)c3ccccc3)CC2)cc1 the results were D2 ag-1 -1.0, D2 PAM-1 -15.5, D2 antagonist 46.0*, D2 ag-2 0.6 and D2 PAM-2 -2.2.
Fc1ccc([C@@H]2CCNC[C@H]2COc2ccc3c(c2)OCO3)cc1 was read as D2 ag-1 2.9, D2 PAM-1 -9.4, D2 antagonist 40.7*, D2 ag-2 14.6 and D2 PAM-2 -6.1.
For COc1cccc(-c2c(C(=O)N/N=C(\C)c3ccncc3)nnn2-c2nonc2N)c1 the results were D2 ag-1 2.7, D2 PAM-1 -5.5, D2 antagonist -10.3, D2 ag-2 0.3 and D2 PAM-2 -10.2.
Screening CCCCNCC1CCCO1 (centres undefined) returned D2 ag-1 -2.6, D2 PAM-1 -20.6, D2 antagonist 69.6*, D2 ag-2 0.4 and D2 PAM-2 -6.5.
For CCOC(=O)c1cc(-c2ccc(OC)cc2)n(CCC(=O)NCCN2CCC(C)CC2)c1C the results were D2 ag-1 -2.0, D2 PAM-1 -21.0, D2 antagonist 66.4*, D2 ag-2 0.9 and D2 PAM-2 -11.1.
N/C(=N\OC(=O)c1ccc2ccccc2c1)c1ccccn1 was read as D2 ag-1 inconclusive, D2 PAM-1 -4.8, D2 antagonist 7.9, D2 ag-2 0.7 and D2 PAM-2 14.2.
For Cc1nc2c(c(=O)c3ccccc3n2C)c(=O)n1C1CCCCCC1 the results were D2 ag-1 0.2, D2 PAM-1 6.6, D2 antagonist 6.1, D2 ag-2 15.4 and D2 PAM-2 7.4.
Screening COc1ccc(N=Cc2sc(O)c3ccccc23)cc1 returned D2 ag-1 inconclusive, D2 PAM-1 -1.1, D2 antagonist 11.5, D2 ag-2 0.4 and D2 PAM-2 113.3*.
`Clc1cc(Br)ccc1OCCn1ccnc1` gave D2 ag-1 -0.4, D2 PAM-1 -6.2, D2 antagonist 22.0, D2 ag-2 -0.6 and D2 PAM-2 -9.1.
For COc1ccccc1N1CCN(C(=O)CCc2c[nH]c3ccccc23)CC1 the results were D2 ag-1 -5.3, D2 PAM-1 5.1, D2 antagonist 44.5*, D2 ag-2 -0.1 and D2 PAM-2 -1.5.
`Cc1ccccc1N1CCN(Cc2c[nH]c3ccccc23)CC1` gave D2 ag-1 -3.5, D2 PAM-1 -18.8, D2 antagonist 39.9*, D2 ag-2 0.5 and D2 PAM-2 -18.5.
COc1ccc(CC(=O)Nc2cccc(-c3nnc(-c4ccc(C)cc4)o3)c2)cc1OC was read as D2 ag-1 inconclusive, D2 PAM-1 5.5, D2 antagonist -18.3, D2 ag-2 1.0 and D2 PAM-2 19.0.
CS(=O)(=O)N(CC(=O)NCCc1ccccc1)c1cc(C(F)(F)F)ccc1Cl was read as D2 PAM-1 2.7 and D2 ag-2 11.6.
`O=C(NCc1ccc(Cl)cc1)C1CCCN(C(=O)c2ccc(Cl)cc2)C1` (centres undefined) gave D2 ag-1 -0.9, D2 PAM-1 2.9, D2 antagonist 38.4*, D2 ag-2 -0.4 and D2 PAM-2 -1.0.
Screening COc1ccc(NC(=O)N2CCC(C(=O)c3ccc4c(c3)OCCO4)CC2)cc1 returned D2 ag-1 -2.4, D2 PAM-1 32.6*, D2 antagonist 6.9, D2 ag-2 -0.6 and D2 PAM-2 -4.2.
Cc1cc(C)c(OCCCCN2CCC(C)CC2)c(Br)c1 was read as D2 ag-1 -2.2, D2 PAM-1 -18.7, D2 antagonist 20.5, D2 ag-2 0.3 and D2 PAM-2 -15.2.
For COc1cc(C=O)cc(Br)c1OCC(N)=O the results were D2 ag-1 -5.9, D2 PAM-1 1.5, D2 antagonist 34.2*, D2 ag-2 -0.7 and D2 PAM-2 -8.9.
`Cc1ccc(C(=O)NCCNC(=O)c2ccc(C)o2)o1` gave D2 ag-1 -1.0, D2 PAM-1 21.5, D2 antagonist -9.1, D2 ag-2 0.2 and D2 PAM-2 -11.7.
CN(C(=O)c1ccc2ccccc2c1)c1ccccn1 was read as D2 ag-1 -1.1, D2 PAM-1 11.9, D2 antagonist -1.6, D2 ag-2 0.5 and D2 PAM-2 1.9.
For Cc1ccc(N2C(=O)C3C4C=CC(C4)C3C2=O)cc1 (centres undefined) the results were D2 ag-1 -2.8, D2 PAM-1 51.1*, D2 antagonist -0.1, D2 ag-2 1.1 and D2 PAM-2 -4.3.
Screening CCc1nc2nc(C)c(NS(=O)(=O)c3ccc(F)c(C)c3)c(=O)n2[nH]1 returned D2 PAM-1 -0.8 and D2 ag-2 -0.1.
OCC1(CCCc2ccccc2)CCN(Cc2cnc(N3CCOCC3)s2)CC1 was read as D2 ag-1 -2.4, D2 PAM-1 -3.0, D2 antagonist -8.6, D2 ag-2 0.2 and D2 PAM-2 -12.3.
